DAX1 inh-1 – inhibitors of human orphan nuclear receptor DAX1 (NR0B1). hit rate 0.99% among 340,000. P51843. inhibition, % at 6.75 µM. HEK293 Gal4-DAX1 luciferase reporter, luminescence. AID 504766;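 active = inhibition above the mean over all tested compounds plus 3 SD, cut at about 4.2% in these data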;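 note: 0% = DAX1-transfected cells with DMSO and 100% = empty-vector control cells with DMSO; inhibition shows as a rise in luminescence from relieved DAX1 repression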
Target sequence (P51843 207-470 limits assumed): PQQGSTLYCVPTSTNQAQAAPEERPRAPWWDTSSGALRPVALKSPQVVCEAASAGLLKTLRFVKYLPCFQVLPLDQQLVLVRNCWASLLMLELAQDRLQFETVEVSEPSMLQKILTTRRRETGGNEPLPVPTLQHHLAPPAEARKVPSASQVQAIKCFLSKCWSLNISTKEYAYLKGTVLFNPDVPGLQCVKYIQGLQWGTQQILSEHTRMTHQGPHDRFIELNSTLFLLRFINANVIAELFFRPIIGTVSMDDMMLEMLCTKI
DAX1 inh-2 – inhibitors of DAX1 repression of SF-1 activated StAR promoter; HEK293T StAR-luciferase reporter, SF-1/DAX-1 repression relief; inhibition, % at 6.8 µM; hit rate 1.1% among 370,000; AID 652010;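 active = inhibition above the mean over all tested compounds plus 3 SD, cut at about 3.6% in these data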;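 note: 0% = DAX-1 cells with DMSO and 100% = cells lacking DAX-1 with DMSO; higher inhibition means more luminescence from relief of DAX-1 repression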
GAA850 FXN act – frataxin GAA850 promoter activation; HEK293 lucGAA850 FXN promoter luciferase reporter, 24 h; percent of 10 µM SAHA response; activation, % at 6 µM; hit rate 0.56% among 360,000;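 active = activation above the average of all compounds screened plus 3 SD, cutoff fixed separately per campaign, cut at about 7.5% in these data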;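 note: 0% = DMSO wells and 100% = 10 µM SAHA wells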
hcDAF-12 act – activates DAF-12 receptor from parasite H. contortus | HEK293 hcDAF-12 lit1-tk-luc reporter, luminescence; 0% DMSO, 100% Δ7-dafachronic acid | activation, % at 6.8 µM | hit rate 1.4% among 370,000 | AID 652067;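 active = activation above the mean of all tested compounds plus 3 SD, cut at about 5.5% in these data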;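 note: 100% = response to 3 µM Δ7-dafachronic acid high control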
hgDAF-12 ag – activates the H. glycines DAF-12 receptor ligand-binding domain. HEK293 GAL4-hgDAF12 UAS-luciferase reporter, agonist luminescence; normalized to butyrate control. activation, % at 6.8 µM. hit rate 1.8% among 370,000. AID 687014;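 active = activation above a cutoff set at the mean of all screened compounds plus 3 SD, cut at about 10% in these data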;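 note: 0% = DMSO wells and 100% = sodium butyrate wells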
ssDAF-12 act – S. stercoralis DAF-12 activation, primary screen; HEK293 ssDAF-12/GRIP1 lit1-tk-luc reporter, luminescence; % of 3 µM dafachronic acid response; activation, % at 6.8 µM; hit rate 1% among 370,000; AID 652126;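 active = activation above the mean over all tested compounds plus 3 SD, cut at about 0.9% in these data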;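 note: 0% = DMSO-only wells and 100% = 3 µM delta7-dafachronic acid wells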
LXRb hcDAF ctr – LXR-beta agonism as hcDAF-12 counter-screen; shares compounds with hcDAF-12 act; HEK293 Gal4-LXR tk-luc reporter, luminescence, 24 h; normalized: DMSO 0%, positive control 100%; activation, % at 6.8 µM; 3,400 tested, under 10 active; AID 743027;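 active = mean percent activation of the reporter above a cutoff set as the average over tested compounds plus their standard deviation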
hcDAF12 ag – confirmation of H. contortus DAF-12 agonists | shares compounds with hcDAF-12 act | HEK293 hcDAF-12 lit1-tk-luc reporter, luminescence; % of Δ7-dafachronic acid response | activation, % at 6.8 µM | hit rate 61% among 3,400 | AID 743032;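 active = mean activation across triplicate tests above the threshold derived from the earlier primary screen, cut at about 5.5% in these data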;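 note: 0% = DMSO only wells and 100% = 3 µM Δ7-dafachronic acid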
Starred values were filed as active, the others as inactive. This is a sample that favours compounds with a hit; in the whole collection about 4.5% have one here.

For O=C(Nc1cccc(-c2nc3ccccc3s2)c1)c1cc(-n2cnnc2)ccc1Cl the results were DAX1 inh-1 -1 and GAA850 FXN act 3.
For CCOC(=O)c1ccc(S(=O)(=O)Nc2cc(C(=O)O)ccc2Cl)cc1 the results were DAX1 inh-1 1, DAX1 inh-2 0, GAA850 FXN act -1, hcDAF-12 act 7.2*, hgDAF-12 ag -2, ssDAF-12 act -1, LXRb hcDAF ctr 0 and hcDAF12 ag 2.
O=C(CCCCCn1c(=S)[nH]c2cc3c(cc2c1=O)OCO3)N1CCN(c2ccccc2)CC1 was read as DAX1 inh-1 0, DAX1 inh-2 -1, GAA850 FXN act 0, hcDAF-12 act 6.8*, hgDAF-12 ag 2, ssDAF-12 act -1, LXRb hcDAF ctr 0 and hcDAF12 ag -1.
Screening Cc1cccc(-c2cccc3c4c([nH]c23)[C@@H]2C[C@H]3[C@@H](CN2CC4)[C@H](C)ON3C)c1 returned DAX1 inh-2 -1, hcDAF-12 act 2, hgDAF-12 ag 0 and ssDAF-12 act -1.
`CCC(=O)NNc1nc2c(F)cccc2s1` gave DAX1 inh-1 4, DAX1 inh-2 0, GAA850 FXN act 1, hcDAF-12 act 7.0*, hgDAF-12 ag 5, ssDAF-12 act 0, LXRb hcDAF ctr 0 and hcDAF12 ag 4.
For O=S(=O)(Nc1ccn(-c2ccccc2)n1)c1ccc(Br)cc1 the results were DAX1 inh-1 0, DAX1 inh-2 2, GAA850 FXN act 4, hcDAF-12 act 7.3*, hgDAF-12 ag 5, ssDAF-12 act -1, LXRb hcDAF ctr 0 and hcDAF12 ag 4.
For Cc1[nH]n(-c2ccccc2)c(=O)c1C(C[N+](=O)[O-])c1ccc(Cl)cc1 (configuration not stated) the results were DAX1 inh-1 0, DAX1 inh-2 -1, GAA850 FXN act -1, hcDAF-12 act 6.9*, hgDAF-12 ag 0, ssDAF-12 act -1, LXRb hcDAF ctr 0 and hcDAF12 ag 1.
N#CCC[C@H]1CC[C@]2(CCCN(Cc3ccc(Br)cc3)C2)O1 was read as DAX1 inh-2 0, hcDAF-12 act 1, hgDAF-12 ag -3 and ssDAF-12 act -1.
`CCCN1CCN(C(=S)Nc2ccc([N+](=O)[O-])cc2)CC1` gave DAX1 inh-1 -1, DAX1 inh-2 1, GAA850 FXN act 0, hcDAF-12 act 9.1*, hgDAF-12 ag 3, ssDAF-12 act 0, LXRb hcDAF ctr 0 and hcDAF12 ag 3.
`O=C(c1cccc(Cl)c1)N1CCN(c2ccnc3cc(Cl)ccc23)CC1` gave hcDAF-12 act -4, hgDAF-12 ag 0 and ssDAF-12 act -3.
Screening O=C(NCC1CCCCC1)c1cc2ccccc2cc1O returned DAX1 inh-1 0, DAX1 inh-2 -1, GAA850 FXN act 4, hcDAF-12 act -2, hgDAF-12 ag 2 and ssDAF-12 act -1.
Screening Cc1ccc(-n2nnc(-c3cc4ccccc4n3C)n2)cc1 returned DAX1 inh-1 2, DAX1 inh-2 1, GAA850 FXN act 3, hcDAF-12 act 9.7*, hgDAF-12 ag 3, ssDAF-12 act 1.0*, LXRb hcDAF ctr 1 and hcDAF12 ag 13*.
`Oc1ccc(-c2nn[nH]n2)c2cccnc12` gave hcDAF-12 act 1, hgDAF-12 ag 0 and ssDAF-12 act -2.
`Nc1cccc(-c2nc3ccccc3s2)c1` gave DAX1 inh-1 1, DAX1 inh-2 3, GAA850 FXN act 3, hcDAF-12 act 12*, hgDAF-12 ag 13*, ssDAF-12 act 1.4*, LXRb hcDAF ctr 1 and hcDAF12 ag 6.4*.
For CCCCOc1ccc(C(=O)NC2CCCCN(Cc3ccc(C)cc3)C2=O)cc1 (configuration not stated) the results were DAX1 inh-2 -3, hcDAF-12 act -3, hgDAF-12 ag -1 and ssDAF-12 act -2.
Screening C=CS(=O)(=O)N(Cc1nnn(Cc2ccccc2)c1Br)[C@@H](CC(C)C)C(=O)OC returned DAX1 inh-2 -3, hcDAF-12 act -2, hgDAF-12 ag -2 and ssDAF-12 act -2.
`CC(COc1ccc(OC(F)(F)F)cc1)CN1CCC(C(O)(c2ccccc2)c2ccccc2)CC1` (configuration not stated) gave DAX1 inh-2 -2, hcDAF-12 act -1, hgDAF-12 ag 1 and ssDAF-12 act -1.
O=C(/C=C/Nc1ccccc1C(=O)O)c1cccs1 was read as DAX1 inh-1 0, DAX1 inh-2 1, GAA850 FXN act 5, hcDAF-12 act 8.4*, hgDAF-12 ag 3, ssDAF-12 act -1, LXRb hcDAF ctr 0 and hcDAF12 ag 3.
CCCC(=O)N1N=C(c2ccccc2)CC1c1cn(C)c2ccccc12 (configuration not stated) was read as DAX1 inh-1 0, DAX1 inh-2 0, GAA850 FXN act 1, hcDAF-12 act 8.1*, hgDAF-12 ag 0, ssDAF-12 act -1, LXRb hcDAF ctr 0 and hcDAF12 ag 2.
Screening CCOC(=O)C1=CCN(S(=O)(=O)c2ccc(F)cc2)C1c1ccccc1 (configuration not stated) returned DAX1 inh-2 0, hcDAF-12 act 7.7*, hgDAF-12 ag -1, ssDAF-12 act -2, LXRb hcDAF ctr 0 and hcDAF12 ag 1.
Screening CC(C)(C)c1ccc(S(=O)(=O)N2CCCC2C(=O)NC2=NCCS2)cc1 (configuration not stated) returned DAX1 inh-1 -1, DAX1 inh-2 0, GAA850 FXN act 1, hcDAF-12 act -1, hgDAF-12 ag 0 and ssDAF-12 act 0.
Screening CCCn1c(=O)c2ccccc2n2c(SCc3nc4ccccc4s3)nnc12 returned DAX1 inh-1 1, DAX1 inh-2 3.7*, GAA850 FXN act 7, hcDAF-12 act 9.5*, hgDAF-12 ag 8, ssDAF-12 act 1.1*, LXRb hcDAF ctr 1 and hcDAF12 ag 7.3*.
Screening Cc1ccc(NC(=O)OCCCN2C(=O)CCC23CCC(C)CC3)cc1 (configuration not stated) returned DAX1 inh-2 1, hcDAF-12 act -2, hgDAF-12 ag -1 and ssDAF-12 act -2.
Screening COc1ccc(/C=N/NC(=O)c2cc(C34CC5CC(CC(C5)C3)C4)[nH]n2)cc1OC returned DAX1 inh-1 -1, DAX1 inh-2 0, GAA850 FXN act 2, hcDAF-12 act -2, hgDAF-12 ag -2 and ssDAF-12 act -2.

Screens (PubChem)
